According to ChEMBL document CHEMBL1961873, “Compounds: GSK PKIS; Assays: Nanosyn kinase panel” (2012):

What was measured:
[1] = molecular target: Tyrosine-protein kinase receptor UFO (Homo sapiens) (UniProt P30530); details: at 1 µM
[2] = molecular target: Tyrosine-protein kinase Blk (Homo sapiens) (UniProt P51451); details: at 0.1 µM
[3] = molecular target: Tyrosine-protein kinase Blk (Homo sapiens) (UniProt P51451); details: at 1 µM
[4] = molecular target: T1, Cytoplasmic tyrosine-protein kinase BMX (Homo sapiens) (UniProt P51813); details: at 0.1 µM
T1 sequence (whole entry): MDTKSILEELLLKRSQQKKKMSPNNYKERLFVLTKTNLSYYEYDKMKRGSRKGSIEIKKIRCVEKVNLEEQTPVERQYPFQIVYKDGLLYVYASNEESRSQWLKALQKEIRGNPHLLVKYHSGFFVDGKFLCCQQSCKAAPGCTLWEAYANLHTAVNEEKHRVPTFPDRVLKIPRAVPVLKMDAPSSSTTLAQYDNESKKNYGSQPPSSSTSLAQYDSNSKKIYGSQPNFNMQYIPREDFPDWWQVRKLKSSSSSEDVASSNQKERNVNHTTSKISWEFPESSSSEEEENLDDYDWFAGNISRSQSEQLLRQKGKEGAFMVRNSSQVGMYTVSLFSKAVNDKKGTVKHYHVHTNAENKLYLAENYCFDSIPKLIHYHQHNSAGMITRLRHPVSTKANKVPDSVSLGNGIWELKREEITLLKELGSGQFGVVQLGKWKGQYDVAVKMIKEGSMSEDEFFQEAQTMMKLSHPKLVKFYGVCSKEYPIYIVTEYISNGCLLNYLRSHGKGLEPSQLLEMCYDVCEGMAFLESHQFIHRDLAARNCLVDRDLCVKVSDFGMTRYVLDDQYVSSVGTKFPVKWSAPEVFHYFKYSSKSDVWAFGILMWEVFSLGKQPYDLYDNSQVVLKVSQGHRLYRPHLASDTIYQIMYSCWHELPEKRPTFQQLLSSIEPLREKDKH

[5] = molecular target: T1, Cytoplasmic tyrosine-protein kinase BMX (Homo sapiens); details: at 1 µM
[6] = molecular target: Protein-tyrosine kinase 6 (Homo sapiens) (UniProt Q13882); details: at 0.1 µM
[7] = molecular target: Protein-tyrosine kinase 6 (Homo sapiens) (UniProt Q13882); details: at 1 µM
[8] = molecular target: Tyrosine-protein kinase BTK (Homo sapiens) (UniProt Q06187); details: at 0.1 µM
[9] = molecular target: Tyrosine-protein kinase BTK (Homo sapiens) (UniProt Q06187); details: at 1 µM
[10] = molecular target: Tyrosine-protein kinase CSK (Homo sapiens) (UniProt P41240); details: at 0.1 µM
[11] = molecular target: Tyrosine-protein kinase CSK (Homo sapiens) (UniProt P41240); details: at 1 µM
[12] = molecular target: T2, Discoidin domain-containing receptor 2 (Homo sapiens) (UniProt Q16832); details: at 0.1 µM
T2 sequence (whole entry): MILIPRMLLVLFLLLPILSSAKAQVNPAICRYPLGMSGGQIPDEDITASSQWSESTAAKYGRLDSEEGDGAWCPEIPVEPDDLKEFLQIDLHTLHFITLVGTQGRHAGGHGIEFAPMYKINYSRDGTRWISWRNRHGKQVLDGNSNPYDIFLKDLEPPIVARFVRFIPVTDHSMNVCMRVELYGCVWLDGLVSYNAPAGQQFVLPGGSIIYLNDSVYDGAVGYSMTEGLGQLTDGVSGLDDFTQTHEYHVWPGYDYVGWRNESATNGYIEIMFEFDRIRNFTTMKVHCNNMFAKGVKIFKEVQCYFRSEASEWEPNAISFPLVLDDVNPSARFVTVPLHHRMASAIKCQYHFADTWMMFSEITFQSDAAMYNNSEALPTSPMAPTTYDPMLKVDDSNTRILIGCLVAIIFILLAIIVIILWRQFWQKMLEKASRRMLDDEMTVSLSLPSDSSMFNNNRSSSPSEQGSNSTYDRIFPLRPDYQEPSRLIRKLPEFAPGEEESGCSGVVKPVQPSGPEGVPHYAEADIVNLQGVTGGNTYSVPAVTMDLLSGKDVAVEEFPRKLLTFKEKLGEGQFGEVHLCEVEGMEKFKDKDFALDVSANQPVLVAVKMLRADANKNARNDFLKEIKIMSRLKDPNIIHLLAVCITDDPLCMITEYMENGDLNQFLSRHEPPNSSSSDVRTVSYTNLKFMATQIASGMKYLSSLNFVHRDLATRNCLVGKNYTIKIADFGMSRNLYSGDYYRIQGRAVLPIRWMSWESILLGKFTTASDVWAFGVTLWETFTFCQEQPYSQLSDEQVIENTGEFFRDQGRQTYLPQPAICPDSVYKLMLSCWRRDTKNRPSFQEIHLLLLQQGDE

[13] = molecular target: T2, Discoidin domain-containing receptor 2 (Homo sapiens); details: at 1 µM
[14] = molecular target: Epidermal growth factor receptor (Homo sapiens) (UniProt P00533); details: at 0.1 µM
[15] = molecular target: Epidermal growth factor receptor (Homo sapiens) (UniProt P00533); details: at 1 µM
[16] = test system: Epidermal growth factor receptor (Homo sapiens), P00533 [L858R]; details: at 0.1 µM
[17] = test system: Epidermal growth factor receptor (Homo sapiens), P00533 [L858R]; details: at 1 µM
[18] = test system: Epidermal growth factor receptor (Homo sapiens), P00533 [L861Q]; details: at 0.1 µM
[19] = test system: Epidermal growth factor receptor (Homo sapiens), P00533 [L861Q]; details: at 1 µM
[20] = test system: Epidermal growth factor receptor (Homo sapiens), P00533 [T790M]; details: at 0.1 µM
Epidermal growth factor receptor (Homo sapiens), P00533 [T790M], sequence (P00533 whole entry T790M): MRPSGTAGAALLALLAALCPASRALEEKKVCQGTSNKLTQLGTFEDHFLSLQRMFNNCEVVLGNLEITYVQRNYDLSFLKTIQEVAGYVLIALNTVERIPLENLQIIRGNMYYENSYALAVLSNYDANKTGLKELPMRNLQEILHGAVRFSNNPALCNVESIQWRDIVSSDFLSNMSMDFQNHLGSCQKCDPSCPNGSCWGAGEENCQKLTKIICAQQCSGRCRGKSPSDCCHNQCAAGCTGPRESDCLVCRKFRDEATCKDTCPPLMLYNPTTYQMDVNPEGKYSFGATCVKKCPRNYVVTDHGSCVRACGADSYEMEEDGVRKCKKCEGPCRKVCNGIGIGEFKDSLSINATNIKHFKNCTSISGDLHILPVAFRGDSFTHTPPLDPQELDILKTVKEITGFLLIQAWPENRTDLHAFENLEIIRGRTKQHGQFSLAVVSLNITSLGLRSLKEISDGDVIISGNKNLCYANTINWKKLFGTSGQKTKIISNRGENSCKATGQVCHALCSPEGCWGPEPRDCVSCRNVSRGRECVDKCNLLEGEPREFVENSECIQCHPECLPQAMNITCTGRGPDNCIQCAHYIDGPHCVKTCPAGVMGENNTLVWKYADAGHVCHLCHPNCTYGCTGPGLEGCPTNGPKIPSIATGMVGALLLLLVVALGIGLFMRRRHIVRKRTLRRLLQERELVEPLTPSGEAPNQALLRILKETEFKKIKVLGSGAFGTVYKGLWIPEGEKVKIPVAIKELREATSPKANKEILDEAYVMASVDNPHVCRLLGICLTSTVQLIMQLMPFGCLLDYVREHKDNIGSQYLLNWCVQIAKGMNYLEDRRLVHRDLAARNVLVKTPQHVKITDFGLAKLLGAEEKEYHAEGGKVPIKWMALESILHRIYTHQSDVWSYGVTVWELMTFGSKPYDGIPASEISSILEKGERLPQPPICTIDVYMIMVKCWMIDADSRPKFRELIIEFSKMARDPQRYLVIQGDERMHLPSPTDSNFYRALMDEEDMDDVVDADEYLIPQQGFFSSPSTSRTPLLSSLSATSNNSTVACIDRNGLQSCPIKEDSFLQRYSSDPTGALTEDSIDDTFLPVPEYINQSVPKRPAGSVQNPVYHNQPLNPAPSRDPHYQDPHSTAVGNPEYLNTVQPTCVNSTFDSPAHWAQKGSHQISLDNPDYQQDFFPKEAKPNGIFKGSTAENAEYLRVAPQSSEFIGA

Epidermal growth factor receptor (Homo sapiens), P00533 [L861Q], sequence (P00533 whole entry L861Q): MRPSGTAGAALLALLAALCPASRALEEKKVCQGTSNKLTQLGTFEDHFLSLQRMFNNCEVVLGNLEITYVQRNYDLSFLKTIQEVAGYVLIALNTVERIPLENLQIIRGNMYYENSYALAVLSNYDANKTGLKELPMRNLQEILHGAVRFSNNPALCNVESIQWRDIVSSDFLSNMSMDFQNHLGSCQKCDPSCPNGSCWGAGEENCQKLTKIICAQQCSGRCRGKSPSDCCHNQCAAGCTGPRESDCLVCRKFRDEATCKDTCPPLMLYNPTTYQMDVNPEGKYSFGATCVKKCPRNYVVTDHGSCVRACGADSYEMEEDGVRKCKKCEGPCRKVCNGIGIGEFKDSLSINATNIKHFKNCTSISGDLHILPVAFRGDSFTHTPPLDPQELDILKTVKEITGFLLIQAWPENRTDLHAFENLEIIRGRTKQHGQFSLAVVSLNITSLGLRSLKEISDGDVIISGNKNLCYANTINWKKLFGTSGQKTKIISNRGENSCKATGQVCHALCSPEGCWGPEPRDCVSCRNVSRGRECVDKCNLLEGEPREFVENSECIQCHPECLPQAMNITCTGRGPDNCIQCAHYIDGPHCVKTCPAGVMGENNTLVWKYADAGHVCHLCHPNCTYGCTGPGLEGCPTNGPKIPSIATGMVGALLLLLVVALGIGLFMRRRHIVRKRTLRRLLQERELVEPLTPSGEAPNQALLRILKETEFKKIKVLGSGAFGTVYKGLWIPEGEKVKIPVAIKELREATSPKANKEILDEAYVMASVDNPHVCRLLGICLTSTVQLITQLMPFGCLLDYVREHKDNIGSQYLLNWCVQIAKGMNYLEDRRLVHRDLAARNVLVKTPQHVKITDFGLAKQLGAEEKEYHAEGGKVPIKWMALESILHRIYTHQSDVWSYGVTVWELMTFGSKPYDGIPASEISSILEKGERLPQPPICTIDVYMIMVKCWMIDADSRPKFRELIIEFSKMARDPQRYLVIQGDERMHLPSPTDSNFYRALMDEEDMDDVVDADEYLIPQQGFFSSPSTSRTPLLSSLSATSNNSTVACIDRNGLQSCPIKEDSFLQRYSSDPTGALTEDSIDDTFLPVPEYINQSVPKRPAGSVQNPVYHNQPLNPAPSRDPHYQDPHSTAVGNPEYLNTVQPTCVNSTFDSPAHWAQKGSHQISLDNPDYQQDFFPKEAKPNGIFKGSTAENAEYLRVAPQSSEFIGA
Tyrosine-protein kinase Blk (Homo sapiens), sequence (P51451 2-505 limits assumed): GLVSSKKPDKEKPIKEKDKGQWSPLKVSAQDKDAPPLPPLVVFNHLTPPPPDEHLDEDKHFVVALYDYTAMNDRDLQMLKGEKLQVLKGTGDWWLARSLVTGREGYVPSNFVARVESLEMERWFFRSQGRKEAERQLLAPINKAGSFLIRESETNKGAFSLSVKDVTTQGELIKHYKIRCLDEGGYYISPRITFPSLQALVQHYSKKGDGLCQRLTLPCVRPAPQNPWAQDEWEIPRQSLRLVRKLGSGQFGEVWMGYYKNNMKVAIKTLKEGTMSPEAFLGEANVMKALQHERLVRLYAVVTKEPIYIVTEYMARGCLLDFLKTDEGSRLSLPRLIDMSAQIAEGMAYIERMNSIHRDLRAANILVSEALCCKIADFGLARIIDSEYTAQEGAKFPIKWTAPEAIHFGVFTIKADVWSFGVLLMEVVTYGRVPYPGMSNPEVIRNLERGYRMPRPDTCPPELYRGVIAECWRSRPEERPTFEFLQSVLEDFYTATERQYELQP
Protein-tyrosine kinase 6 (Homo sapiens), sequence (Q13882 whole entry, looked up): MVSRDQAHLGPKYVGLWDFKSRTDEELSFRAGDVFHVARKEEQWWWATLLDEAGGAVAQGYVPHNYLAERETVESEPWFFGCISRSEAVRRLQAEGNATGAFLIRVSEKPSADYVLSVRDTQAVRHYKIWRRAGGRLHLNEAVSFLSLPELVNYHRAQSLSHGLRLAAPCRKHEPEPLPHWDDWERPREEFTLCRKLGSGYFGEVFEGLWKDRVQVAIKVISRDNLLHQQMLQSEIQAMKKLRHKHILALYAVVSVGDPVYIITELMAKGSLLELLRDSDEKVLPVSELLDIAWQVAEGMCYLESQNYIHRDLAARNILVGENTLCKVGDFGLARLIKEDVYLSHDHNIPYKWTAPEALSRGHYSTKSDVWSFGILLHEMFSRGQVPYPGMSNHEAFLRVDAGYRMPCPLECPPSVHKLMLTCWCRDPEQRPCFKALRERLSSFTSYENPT
Epidermal growth factor receptor (Homo sapiens), sequence (P00533 whole entry): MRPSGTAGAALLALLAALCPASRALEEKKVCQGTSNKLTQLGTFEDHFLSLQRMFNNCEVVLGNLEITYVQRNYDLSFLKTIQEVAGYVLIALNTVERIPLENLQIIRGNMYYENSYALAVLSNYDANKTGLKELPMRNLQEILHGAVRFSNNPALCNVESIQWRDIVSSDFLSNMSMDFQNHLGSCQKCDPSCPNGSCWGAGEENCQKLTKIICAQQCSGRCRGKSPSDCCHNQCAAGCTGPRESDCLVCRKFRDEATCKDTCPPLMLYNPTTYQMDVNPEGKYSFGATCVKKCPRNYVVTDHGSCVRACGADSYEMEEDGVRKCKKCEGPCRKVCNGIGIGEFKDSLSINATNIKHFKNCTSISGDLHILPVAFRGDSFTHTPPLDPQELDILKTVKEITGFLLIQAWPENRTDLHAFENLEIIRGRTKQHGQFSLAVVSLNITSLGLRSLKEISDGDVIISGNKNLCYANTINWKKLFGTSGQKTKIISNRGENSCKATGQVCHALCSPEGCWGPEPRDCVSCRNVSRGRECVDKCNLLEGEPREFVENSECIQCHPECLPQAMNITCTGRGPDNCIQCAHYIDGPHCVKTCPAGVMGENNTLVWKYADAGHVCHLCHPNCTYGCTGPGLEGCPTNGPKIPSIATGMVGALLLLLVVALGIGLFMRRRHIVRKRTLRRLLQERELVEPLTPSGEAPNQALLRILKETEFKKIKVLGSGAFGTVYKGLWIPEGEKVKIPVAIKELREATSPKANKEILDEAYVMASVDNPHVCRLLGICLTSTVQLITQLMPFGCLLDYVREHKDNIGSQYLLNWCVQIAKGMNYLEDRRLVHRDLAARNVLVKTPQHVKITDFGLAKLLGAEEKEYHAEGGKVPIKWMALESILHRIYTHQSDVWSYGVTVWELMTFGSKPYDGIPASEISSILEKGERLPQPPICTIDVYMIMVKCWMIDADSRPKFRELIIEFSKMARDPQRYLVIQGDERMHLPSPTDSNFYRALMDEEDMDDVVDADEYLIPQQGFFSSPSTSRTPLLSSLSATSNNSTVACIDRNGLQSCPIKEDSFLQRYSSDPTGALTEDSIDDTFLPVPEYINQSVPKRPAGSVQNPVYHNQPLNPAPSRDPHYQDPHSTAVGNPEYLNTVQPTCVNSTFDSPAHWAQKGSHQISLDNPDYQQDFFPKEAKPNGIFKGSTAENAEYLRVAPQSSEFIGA
Tyrosine-protein kinase CSK (Homo sapiens), sequence (P41240 2-450 limits assumed): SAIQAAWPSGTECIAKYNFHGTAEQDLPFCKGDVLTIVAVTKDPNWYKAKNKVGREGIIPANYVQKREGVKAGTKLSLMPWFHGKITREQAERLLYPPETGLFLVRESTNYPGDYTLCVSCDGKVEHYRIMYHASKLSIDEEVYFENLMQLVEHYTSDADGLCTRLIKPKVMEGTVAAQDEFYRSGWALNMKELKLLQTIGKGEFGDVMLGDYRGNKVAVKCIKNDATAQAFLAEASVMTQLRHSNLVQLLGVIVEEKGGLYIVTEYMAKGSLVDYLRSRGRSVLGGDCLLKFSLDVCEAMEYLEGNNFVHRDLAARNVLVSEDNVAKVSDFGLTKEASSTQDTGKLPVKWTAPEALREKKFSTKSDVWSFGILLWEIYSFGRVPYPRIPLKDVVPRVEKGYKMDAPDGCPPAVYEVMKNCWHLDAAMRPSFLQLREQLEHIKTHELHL

| Structure (SMILES) | inhibition [1] [%] | inhibition [2] [%] | inhibition [3] [%] | inhibition [4] [%] | inhibition [5] [%] | inhibition [6] [%] | inhibition [7] [%] | inhibition [8] [%] | inhibition [9] [%] | inhibition [10] [%] | inhibition [11] [%] | inhibition [12] [%] | inhibition [13] [%] | inhibition [14] [%] | inhibition [15] [%] | inhibition [16] [%] | inhibition [17] [%] | inhibition [18] [%] | inhibition [19] [%] | inhibition [20] [%] |
| --- | --- | --- | --- | --- | --- | --- | --- | --- | --- | --- | --- | --- | --- | --- | --- | --- | --- | --- | --- | --- |
| N#Cc1cccc(Nc2nccc(-c3cnn4ncccc34)n2)c1 | 33.8 | 5.38 | 26.5 | 4.87 | 39.7 | 5.32 | 23.5 | 2.23 | 5.13 | 5.02 | 13.4 | 2.63 | 7.43 | 1.1 | 6.11 | 4.18 | 18.2 | 4.53 | 7.78 | 2.36 |
| Cc1ccc2c(-c3ccnc(Nc4ccc5c(c4)OCCO5)n3)c(-c3ccc(C(F)(F)F)cc3)nn2n1 | 1.14 | 3.28 | 4.48 |  | 0.94 | 0.39 | 3.26 | 0.75 | 1.71 | -2.99 | 0.48 | -0.19 | 6.25 | -0.94 | 3.45 | 0.63 | 5.71 | -1.17 | 5.26 | -0.63 |
| Cc1cc(-c2ccccn2)cc(C)c1/C=C/c1cncc(-c2nn[nH]n2)c1 | -1.94 | 5.71 | 33.4 | 1.6 | 31.2 | 9.43 | 51 | 2.43 | 0.75 | 1.73 | 20.2 | 1.22 | 5.62 | 2 | 9.58 | 2.87 | 4.85 | 2.42 | 5.99 | -0.39 |
| CC(C)c1ccc2c(c1)NC(=O)/C2=N/Nc1ccc(S(N)(=O)=O)cc1 | 0.13 | 1.27 | 14 | 0.14 | 6.03 | 0.98 | 1.26 | -0.25 | 0.07 | -1.01 | 0.99 | 0.55 | 0.19 | 1.14 | 2.18 | -0.18 | -0.39 | -0.48 | -2.09 | -1.03 |
| COc1cccc(-n2ncc3c(N/N=C/c4ccc(S(C)(=O)=O)cc4)ncnc32)c1 | 1.34 | 7.91 | 38.4 | 10.1 | 30.7 | 6.33 | 26.8 | -4.35 | -3.39 | 5.8 | 18.2 | 1.49 | 7.83 | 6.5 | 22.6 | 29.7 | 57.8 | 8.34 | 20.6 | 0.29 |
